Legend:
Assay in all cases: PBM binding z-score (relative to random genomic background probes); higher = stronger binding; sequences stand for … in GC…GCGATTGACAGCGTAGAATGAAGG
[1] = tested on: RARb homodimer (NR concentration 270 nM)
Outline: (§1)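 The probes on custom Agilent 4×180K protein-binding microarrays were double-stranded, with 34-nt variable regions bearing direct-repeat seeds, single-nucleotide variants, half-site ablations and random human genomic background sequences. Incubation lasted 1 h with ligand-free nuclear receptor dimers in PBS pH 7.4, 2% milk, 0.02% Triton X-100, 1 mM DTT, 0.2 mg/mL BSA and 0.4 mg/ml salmon testes DNA. Antibodies against each partner (one per run) detected bound dimers, and fluorescence scans were regression-normalized. Binding z-scores take the random background probes as reference.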

[2] = tested on: RARg:RXRa (NR concentration 270 nM, RXRa partner concentration 90 nM)
Outline: as §1

[3] = tested on: RARg homodimer (NR concentration 270 nM)
Outline: as §1

[4] = tested on: RXRa DBDmut IVT, anti-RXR (DBD mutation: RXRa K156A/R161A, NR concentration 90 nM)
Outline: as §1

[5] = tested on: RXRa homodimer (NR concentration 180 nM)
Outline: as §1

[6] = tested on: THRa:RXRa (NR concentration 90 nM, RXRa partner concentration 90 nM)
Outline: as §1

[7] = tested on: THRa homodimer (NR concentration 90 nM)
Outline: as §1

[8] = tested on: VDR homodimer (NR concentration 270 nM)
Outline: as §1

In the case of GTACCAAGGTGAATAGGTCGTAGATGAGTAGGCG, the PBM binding z-score [1] is reported as 1.92, the PBM binding z-score [2] is reported as 2.94 and the PBM binding z-score [3] is reported as 1.61. For the same sequence, the PBM binding z-score [4] was -0.478, the PBM binding z-score [5] was 2.18 and the PBM binding z-score [6] was 1.83. The PBM binding z-score [7] was 0.42 and the PBM binding z-score [8] was 0.204.

With CCAGACAGGTGAGAAGGTAACTCGGCCTCGATTA the PBM binding z-score [1] was 0.583, the PBM binding z-score [2] was 0.465 and the PBM binding z-score [3] was 0.269. It also gave a PBM binding z-score [4] of 0.0522, a PBM binding z-score [5] of 0.351 and a PBM binding z-score [6] of 0.364. For the same sequence, the PBM binding z-score [7] was 0.256 and the PBM binding z-score [8] was -0.0946.

Work on CCTGCTAGGTCATGGTCACCTAATCTACAGTATG yielded a PBM binding z-score [1] of 3.43, a PBM binding z-score [2] of 4.1 and a PBM binding z-score [3] of 4.93. The PBM binding z-score [4] was 1.77, the PBM binding z-score [5] was 3.5 and the PBM binding z-score [6] was 3.13. For the same sequence, the PBM binding z-score [7] was 1.78 and the PBM binding z-score [8] was 0.622.

TCTAGCAGGCCAGAGTGTCACTCAAGAGGTACGG showed a PBM binding z-score [1] of 0.119, a PBM binding z-score [2] of 0.145 and a PBM binding z-score [3] of 0.167. The PBM binding z-score [4] was -0.194, the PBM binding z-score [5] was 0.302 and the PBM binding z-score [6] was -0.304. The PBM binding z-score [7] was -1.19 and the PBM binding z-score [8] was -0.738.

With ATCGAAAGGTCGAGGTGAGTATTGAGAAAGGGAA the PBM binding z-score [1] was 3.11, the PBM binding z-score [2] was 4.2 and the PBM binding z-score [3] was 3.88. The PBM binding z-score [4] was 0.619, the PBM binding z-score [5] was 4.12 and the PBM binding z-score [6] was 2.93. It also gave a PBM binding z-score [7] of 0.768 and a PBM binding z-score [8] of 0.377.

For GCGACTGGCGCATCAGCAGGTTACCATAACTTAA, the PBM binding z-score [1] was -0.252, the PBM binding z-score [2] was -0.477 and the PBM binding z-score [3] was -0.547. The PBM binding z-score [4] was -0.402, the PBM binding z-score [5] was -0.293 and the PBM binding z-score [6] was -0.328. For the same sequence, the PBM binding z-score [7] was -0.551 and the PBM binding z-score [8] was -0.6.

TAGCCTAAGTCAGATCGGGCCAGTATACGCTATA was tested, and the PBM binding z-score [1] was -0.342, the PBM binding z-score [2] was -0.329 and the PBM binding z-score [3] was -0.306. It also gave a PBM binding z-score [4] of -0.669, a PBM binding z-score [5] of -0.25 and a PBM binding z-score [6] of 1.43. It also gave a PBM binding z-score [7] of -0.221 and a PBM binding z-score [8] of -0.691.
